SARS PLpro yeast = inhibitors of SARS-CoV papain-like protease in yeast | S. cerevisiae expressing SARS-CoV PLpro, growth rescue | 330,000 tested, 0.19% active | Potency, µM (doses to about 32.9 µM), for inactives: at the highest dose activity, positive = growth rescue, usual class: activators; further: potency means the concentration at half of the fitted maximal effect; 0% is about no effect; nearly all actives have a fitted effect of over 55% in size
Shiga toxin inh = blocks Shiga toxin action in Vero cells; Vero cells, Shiga toxin protein synthesis inhibition reporter; inhibition, % at 38.7 µM; 290,000 tested, 9.2% active; in the data active means inhibition mostly above about 28%, no sharp cut-off; inactive means mostly below about 43%; further: 0% is about no effect
CHX counter = counter-screen for Shiga toxin inhibitors: cycloheximide protein synthesis inhibition; cell reporter, cycloheximide protein synthesis inhibition counterscreen; max response, %; 300,000 tested, 12% active; in the data active means max response mostly above about 13%, no sharp cut-off; inactive means mostly below about 14%; further: read at 38.3 µM for the half of the compounds with a filed dose; 0% is about no effect
Tb PYK inh = inhibitors of Trypanosoma brucei pyruvate kinase; 410,000 tested, 0.12% active; Potency, µM (series often up to 76.8 µM), for the others: at the top dose activity, negative = inhibition, most hits filed as inhibitors; TbPYK enzyme, Kinase-Glo Plus ATP luminescence, 45 min; AID 624173; active means well fitted curve in the direction sought with a large enough effect; inconclusive means small, poorly fitted or top-dose-only effect, or another doubt; inactive means no such curve, though single readings can be large; an effect the other way counts as inactive or inconclusive; further: potency means the concentration at half of the fitted maximal effect; on the % scale 0 is the no-effect control and ±100 the full control effect; nearly all actives have a fitted effect of over 50% in size
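TbPYK + substrate in 50 mM TEA pH 7.2, 100 mM KCl, 10 mM MgCl2, 0.05% BSA, 0.01% Tween-20; cpd pinned; ADP 130 uM final; 45 min RT; Kinase-Glo Plus 10 min; luminescence endpoint.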
NS1 inh = inhibitors of influenza NS1 protein function; 270,000 tested, 0.4% active; Potency, µM (top dose mostly 46.1 µM), for inactives: at the highest dose activity, positive = more growth; further: potency means the concentration at half of the fitted maximal effect; actives are rising curves; nearly all actives have a fitted effect of over 50% in size
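Read-out: OD600 growth recovery of NS1-expressing budding yeast. Cells grown overnight at 30C in -URA glucose medium, washed, resuspended and diluted 1:100 in 2% galactose assay medium, pH 6.0. Same strain lacking NS1 served as positive control.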
LmPK inh = LmPK (Leishmania mexicana) enzyme inhibition; Q27686; purified LmPK, Kinase-Glo ATP luminescence, 1 h; Potency, µM (top dose mostly 57.5 µM), inactives show at the top dose activity change, negative = inhibition, usual class: inhibitors; 290,000 tested, 0.37% active; AID 1721; active means well fitted curve in the direction sought with a large enough effect; inconclusive means small, poorly fitted or top-dose-only effect, or another doubt; inactive means no such curve, though single readings can be large; an effect the other way counts as inactive or inconclusive; further: potency means the concentration at half of the fitted maximal effect; on the % scale 0 is the no-effect control and ±100 the full control effect
Target sequence (Q27686 whole entry, looked up): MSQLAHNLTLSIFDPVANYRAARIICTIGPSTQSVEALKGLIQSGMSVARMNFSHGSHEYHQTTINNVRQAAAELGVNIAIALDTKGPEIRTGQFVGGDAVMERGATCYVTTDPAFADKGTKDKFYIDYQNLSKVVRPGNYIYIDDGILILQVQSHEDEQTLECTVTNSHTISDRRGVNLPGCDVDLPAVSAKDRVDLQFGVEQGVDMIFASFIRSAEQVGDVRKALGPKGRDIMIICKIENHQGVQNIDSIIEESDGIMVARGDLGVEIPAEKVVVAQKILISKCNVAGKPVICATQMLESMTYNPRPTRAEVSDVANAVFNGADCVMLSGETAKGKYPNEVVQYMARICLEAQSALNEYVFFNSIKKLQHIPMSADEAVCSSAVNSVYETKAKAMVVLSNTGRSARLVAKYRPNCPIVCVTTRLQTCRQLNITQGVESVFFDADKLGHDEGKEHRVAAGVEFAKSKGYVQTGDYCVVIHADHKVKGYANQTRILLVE
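Screened at intermediate enzyme activity to detect both inhibitors and activators: LmPK at 0.1 nM, with a 0.5 nM enzyme column as activation reference. PEP 0.5 mM, ADP 0.1 mM; ATP detected by luminescence after 1 h.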
* hit, by the source's call; ? = inconclusive; · = not tested or not shown. This excerpt belongs to a sample that is enriched for hits. Unless noted, the call rests on the fitted dose curve.

SMILES | SARS PLpro yeast | Shiga toxin inh | CHX counter | Tb PYK inh | NS1 inh | LmPK inh
O=C(Nc1nc2c(s1)CCCC2)c1cccs1 | -21% | -11 | 27* | -11% | -134% | ?
O=C(O)c1ccc(N2N=C(c3ccccc3)CC2c2ccccc2)cc1 (configuration not stated) | -22% | 57* | 14* | -3% | -36% | -1%
CO/N=C/CC(=O)c1cnc(-c2ccccc2)s1 | -4% | 40 | 19* | 2% | · | 7%
CC(C)(C)N(Cc1ccccc1)C(=O)c1cccs1 | -4% | -11 | -1 | 10% | -5% | -9%
CCc1ccc(C(=O)NNC(=O)CN2C(=O)NC3(CCCC3)C2=O)cc1 | 2% | · | · | -2% | · | ·
O=C(CN1CCC(C(=O)c2ccc3c(c2)OCCO3)CC1)NCc1ccc(F)cc1 | 18% | -2 | 2 | 5% | -1% | -6%
CC(=O)Nc1cc(NC(C)=O)cc(-c2nc3ccccc3[nH]2)c1 | -1% | -2 | 2 | 3% | 4% | 0%
COc1ccc(OC(=O)Nc2ccccc2)cc1 | -3% | 98* | 32* | -5% | -13% | ?
Cc1cccc(-n2c(CNC(=O)c3ccc(S(=O)(=O)N(C)C)cc3)nnc2SCC(=O)Nc2ccc(F)cc2)c1 | -10% | -10 | 1 | 1% | -19% | 3%
Cc1cc(N=Cc2c(O)ccc3ccccc23)no1 | -4% | 15 | 7 | -11% | 0% | -4%
Cc1cccnc1NC(=S)NC(=O)c1oc2ccccc2c1C | -1% | 79* | 40* | 2% | -18% | 7%
COc1ccc(CSc2nc3ncccc3[nH]2)cc1 | · | · | · | -4% | · | ·
Oc1ccc2ccccc2c1C=Nc1ccccc1Br | 1% | -7 | 1 | -14% | 9% | -2%
O=C(CCSc1ccccc1)Nc1nc2c(s1)CCCC2 | -6% | 162* | 31* | -12% | 0% | 7%
CC1Oc2ccccc2N(CC(=O)NCc2cccs2)C1=O (configuration not stated) | 10% | 31* | 19* | 3% | -12% | -11%
COc1ccc(NC(=O)CCc2nnc3n(CC(C)C)c(=O)c4ccccc4n23)cc1 | · | · | · | -4% | · | ·
COc1ccccc1N1CCN(S(=O)(=O)c2ccc(F)c(C(=O)Nc3ccc(C)c(F)c3)c2)CC1 | · | · | · | 0% | · | ·
Cc1ccnc(NC(=O)CS(=O)(=O)c2ccccc2)c1 | -1% | 89* | 13 | -1% | -5% | -3%
OCCc1ccc(-c2ccc(Cl)cc2)o1 | -5% | 108* | 31* | -1% | -54% | -3%
O=C(N/N=C/c1ccc(OC(F)F)cc1)c1ccc(CSc2nc3ccccc3[nH]2)cc1 | ? | 15 | 11 | 5% | 15% | 0%
COc1cc(F)ccc1-c1cc(C(=O)Nc2ccc(NC(C)=O)cc2)[nH]n1 | · | · | · | 1% | · | ·
CC(=O)Nc1ccc(-c2nc3c(C)cccc3[nH]2)cc1 | -4% | 110* | 45* | -2% | -1% | -8%
Cn1cccc1-c1cc(C(=O)N/N=C/c2ccc(F)cc2)[nH]n1 | -1% | 15 | 12 | -6% | 16% | 0%
COc1ccccc1-c1nn2c(-c3ccco3)nnc2s1 | -9% | 112* | 68* | -10% | -58% | 3%
O=C(Nc1ccc(Cl)cn1)c1cc2c(s1)-c1ccccc1OC2 | -1% | 34 | 16* | 5% | -2% | 1%
CC(=O)Nc1ccc(C2CC(c3ccc(Cl)cc3)=NN2c2ccccc2)cc1 (configuration not stated) | -7% | -5 | 9 | -9% | 1% | 0%
CCCCN(C)CCNC(=O)c1cc2cc3ccc(OC)cc3nc2o1 | 1% | -4 | -3 | 1% | 0% | -1%
Cc1c(-c2nc(-c3cccnc3)no2)cccc1[N+](=O)[O-] | 1% | 38 | 24* | -2% | -2% | -1%

Source: PubChem BioAssay
